Bioassay records deposited in PubChem BioAssay by National Center for Advancing Translational Sciences (NCATS).
An excerpt weighted towards active compounds, which were near 4.6% of everything screened.
MARV entry inh: Marburg virus entry inhibition | Marburg virus pseudotyped entry inhibition, cell reporter | 300,000 compounds, 1.8% hits | Potency, µM (highest dose often 37.8 µM), without a hit: at the top dose activity change, negative = inhibition, most hits filed as inhibitors; calls by dose curve; tested in HEK293 cells
HCV inhibitor: HCV inhibition. Huh7.5.1 HCVcc-Cre infection, luciferase reporter, 44 h. 340,000 compounds, 3.4% hits. Potency, µM (series often up to 41.8 µM), without a hit: at the top dose activity change, negative = inhibition, actives largely listed as inhibitors; active = well fitted inhibition curve with a large enough effect; inconclusive = small, poorly fitted or top-dose-only effect, or another doubt; inactive = no such curve, though single readings can be large or run the other way
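A cell-based infection assay in which seeded cells (1,000 per well) receive test compound after 4 h, are inoculated with HCVcc-Cre at approximately 0.5 moi, and are incubated 44 h before luminescence detection.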
Vaccinia Venus: vaccinia inhibition (Venus reporter); Vaccinia virus Venus reporter expression, fluorescence; Potency, µM (top dose mostly 36.5 µM), for the others: at the top dose activity change, negative = inhibition, usual class: inhibitors; 330,000 compounds, 0.46% hits; AID 720580; calls by dose curve; tested in A549 cells; also: nearly all actives have a fitted effect of over 30% in size
VACV mCherry inh: inhibitors of vaccinia virus infection (mCherry reporter signal); Vaccinia virus mCherry reporter infection, fluorescence; Potency, µM (doses to about 36.5 µM), inactives show top-dose activity change, negative = inhibition, usual class: inhibitors; 310,000 compounds, 0.63% hits; AID 720579; calls by dose curve; tested in A549 cells; also: nearly all actives have a fitted effect of over 35% in size
LASV entry inh: Lassa virus entry inhibition | Potency, µM (doses to about 37.9 µM), for the others: top-dose activity change, negative = inhibition, most hits filed as inhibitors | Lassa virus pseudotype entry inhibition, cell reporter | AID 540256 | 300,000 compounds, 1.2% hits; calls by dose curve; tested in HEK293 cells; also: nearly all actives have a fitted effect of over 50% in size
* = called active by the depositor; i = inactive; ? = inconclusive; . = no result shown; [ ] = remark or other dose. % is scaled to controls: 0 for no effect and ±100 for the full control effect; potency is read from the fitted curve at half-maximal effect.

SMILES	MARV entry inh	HCV inhibitor	Vaccinia Venus	VACV mCherry inh	LASV entry inh
CNCCC=C1c2ccccc2C=Cc2ccccc21	.	?	-22%	-1%	.
CCCCCn1c(NC(=O)c2ccco2)c(C(=O)OCC)c2nc3ccccc3nc21	4.5µM*	?	-29%	-27%	?
CCOc1ccc(CN2CCCC(C(=O)c3ccccc3OC)C2)cc1 (stereo not drawn)	8.9µM*	?	-17%	?	?
Oc1ccc(C=NNC(=S)Nc2cccnc2)nc1	?	?	-22%	-26%	10µM*
Cc1nc2ccccc2nc1-c1csc(-c2ccccc2)n1	.	.	-17%	-20%	.
Cn1cc(CNCc2ccccc2OCC(O)CN2CCc3ccccc3C2)cn1 (stereo not drawn)	?	11µM*	-21%	-15%	-2%
CCn1c(/C=C/N(C(C)=O)c2ccccc2)[n+](CCCS(=O)(=O)[O-])c2cc(Cl)c(Cl)cc21	6%[46.1 µM]	15%	-8%	i	3%[46.1 µM]
CC(=O)Nc1ccc(Nc2nc(-c3sc(NC(C)=O)nc3C)cs2)cc1	3.2µM*	11µM*	-20%	-24%	?
COc1cc2ccccc2cc1C(=O)Nc1ccc(N2CCN(C)CC2)cc1	?	13µM*	.	.	?
CC1=CC(=O)C=C(C)C1=NOS(=O)(=O)c1ccccc1	?	?	-21%	-26%	10µM*
C=CCn1c(O)c(C(CC)=NCc2cc(OC)cc(OC)c2)c(=O)[nH]c1=O	?	-31%	?	?	5.8µM*
CCOC(=O)c1nnn(-c2nc(OC)nc(N3CCCCC3)n2)c1-c1ccccc1	-1%	.	.	.	.
CCOC(=O)c1c(-c2ccc(C)o2)csc1NC(=O)CSc1nnnn1-c1ccccc1	?	1.8µM*	-7%	-13%	-26%
Cc1cc(N/N=C/c2ccccc2F)nc(NCc2ccccc2)n1	?	?	-17%	-2%	2%
C/C(CCN1CCCc2nc(C)c(C)cc21)=N\O[C@H](C)c1cn([C@@H]2COC[C@H]2O)nn1	7%[14.2 µM]	.	.	.	.
Cc1c(C#N)c(N)nc2c3c(sc12)NC(=O)CC3c1ccccc1 (stereo not drawn)	?	-2%	-8%	-13%	1%
O=c1[nH]c(SCCOc2ccccc2F)nc2ccccc12	?	-28%	-13%	-16%	1%
CN(Cc1ccc2c(c1)CN(C(=O)c1cccc(N(C)C)c1)CCO2)Cc1cc(C2CC2)n[nH]1	.	.	3%	5%	.
O=C(N/N=C(\c1ccccc1)c1ccccn1)c1ccccc1Cl	?	?	?	2.5µM*	?
CCN(CC)C(=O)CSc1nc(N)c(C#N)c(-c2cccs2)c1C#N	?	-17%	.	.	-24%
O=C(Nc1ccccc1N1CCCCC1)c1ccc(Cl)c([N+](=O)[O-])c1	1%[14.2 µM]	13µM*	?	-21%	30%
Cc1cccc(NC(c2cccc(Cl)c2)c2ccc3cccnc3c2O)n1 (stereo not drawn)	?	.	?	?	10µM*
CCc1ccccc1NC(=O)c1ccc(=O)n(Cc2ccc(F)cc2)c1	.	.	13%	-1%	10%[46.1 µM]
CCN(CC)S(=O)(=O)c1cccc(NC(=O)c2ccc(SC)cc2OC)c1	-14%[46.1 µM]	11µM*	-23%	?	?
COc1cccc(-c2cc(=O)c3ccccc3o2)c1N	?	.	-13%[60.7 µM]	-7%[60.7 µM]	?
SMILES	MARV entry inh	HCV inhibitor	Vaccinia Venus	VACV mCherry inh	LASV entry inh
COCCN1Cc2cc3cc(C)ccc3nc2SC1=Nc1cccc(OC)c1	.	-22%	.	.	.
Cc1cccc(NC(=O)c2sc3nc(N4CCOCC4)c4c(c3c2N)CC(C)(C)OC4)c1	-8%[46.1 µM]	.	?	?	12%[46.1 µM]
COc1ccc(/C=N\NC(=O)c2ccccc2Br)cc1COc1ccccc1	.	14µM*	.	.	.
CNC(=O)N(O)C1N(/N=C/c2cc(Br)ccc2O)C(=S)SC1(C)C (stereo not drawn)	.	11µM*	-21%	-6%	.
C=CCOC(=O)N[C@H](c1ccccc1)[C@H](C)C=CCC(=O)OC	9%[14.2 µM]	.	.	.	.
COc1ccc(C(c2c(O)cc(C)n(Cc3ccco3)c2=O)N2CCN(c3ccccc3)CC2)cc1 (stereo not drawn)	.	.	-2%	-7%	-7%[46.1 µM]
CC1CN(CC(=O)N2CCN(Cc3nccn3C)CC2)Cc2cc(Cl)ccc2O1 (stereo not drawn)	.	.	-7%	-4%	.
Cn1c(=S)[nH]c2cc(C(=O)N3CCN(Cc4cccs4)CC3)ccc2c1=O	.	.	-18%	-27%	.
Nc1nc2ccccc2n1/N=C/c1ccc([N+](=O)[O-])s1	?	3.5µM*	?	?	?
COC(=O)[C@@H]1CC[C@H](C)[C@@H](c2ccc(C)cc2)N1C(=O)c1ccc(C=NO[C@H](C)c2cn([C@@H]3COC[C@@H]3O)nn2)cc1	4%[14.2 µM]	.	.	.	-17%[14.3 µM]
Cc1ccc(Oc2nc3ccccc3n3cccc23)cc1	-26%[46.1 µM]	7.9µM*	-21%	.	3%
O=C(C1=C(C(=O)N(C2CCCCC2)C2CCCCC2)CCCC1)N1CCCCC1	-9%	.	.	.	.
Cc1c(C(=O)Nc2cccc(C(F)(F)F)c2)oc2ccc(S(=O)(=O)N3CCC4(CC3)OCCO4)cc12	.	.	-25%	-15%	29%[46.1 µM]
c1ccc2nc(-c3nc4ccccc4o3)ccc2c1	?	-7%	.	.	2.3µM*
CCc1ccc(Nc2ncnc3nc[nH]c23)cc1	?	-8%	0%	-9%	?
Cc1ccn2cc(-c3cccc([N+](=O)[O-])c3)nc2c1	?	3%	-10%	-12%	4.5µM*
c1ccc(CC2CCN(C3=Nc4cccc5cccc3c45)CC2)cc1	16µM*	11µM*	-28%	-13%	-10%
COC(C[C@@H](O)CC(=O)COCc1ccccc1)OC	.	2.8µM*	-2%	-10%	.
O=C(c1cccc(S(=O)(=O)N2CCc3ccccc3C2)c1)N1CCN(c2ccccc2)CC1	?	?	-28%	-9%	16µM*
C[C@@H]1C[C@H](Nc2ccccc2)c2ccccc2N1C(=O)c1cccnc1	10µM*	?	?	.	?
Cc1cc(C)n(CCCN2CCC(C(=O)Nc3cccc(-c4cccc(F)c4)c3)CC2)n1	13µM*	?	?	?	-8%
COc1ccc(NC(=O)c2oc3ccc(S(=O)(=O)N4CCCCC4)cc3c2C)cc1Cl	.	.	-11%	-17%	1%[46.1 µM]
Cc1nn(C)cc1CN1CCOc2ccc(C(C)(O)COc3ccccc3)cc2C1 (stereo not drawn)	.	.	?	-4%	.
O=C(Nc1cc(C(=O)N2CCN(CCO)CC2)c2c(c1)ncn2C1CCCC1)c1ccccc1	.	.	0%	-3%	.
